Here are results for three molecules from PubChem BioAssay AID504914 (The Scripps Research Institute Molecular Screening Center, 2011).

Some of the results follow. Active and inactive are the calls of the source. The rule behind the calls is not given here.

As usually defined, the inhibition is the relative decrease from the control value, in per cent.

5-hydroxytryptamine receptor 5A (Homo sapiens), sequence (P47898 whole entry, looked up): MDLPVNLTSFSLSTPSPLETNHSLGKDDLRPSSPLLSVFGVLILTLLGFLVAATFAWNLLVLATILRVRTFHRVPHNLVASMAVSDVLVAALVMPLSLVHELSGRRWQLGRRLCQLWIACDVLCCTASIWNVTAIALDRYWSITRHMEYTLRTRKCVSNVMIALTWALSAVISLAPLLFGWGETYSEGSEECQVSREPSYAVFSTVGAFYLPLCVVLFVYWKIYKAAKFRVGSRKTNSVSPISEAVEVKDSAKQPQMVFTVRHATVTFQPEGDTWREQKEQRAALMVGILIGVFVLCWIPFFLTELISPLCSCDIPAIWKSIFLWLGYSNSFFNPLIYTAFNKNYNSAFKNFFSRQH

The test concerns the target 5-hydroxytryptamine receptor 5A (Homo sapiens) (UniProt P47898). The test can be described thus: HTR5A inverse agonists, counter-screen for OPRM1-OPRD1 inverse agonist project, cell-based, luminescence (AID 504914).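 Note: 0% = cells with DMSO and 100% = no-cell wells with DMSO.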 Conditions: HTR5A-expressing cells, inverse agonism, at 9.3 µM, stronger effect = higher value. (In general: A counterscreen serves to expose hits that act by an unwanted route or on another target.)
In the case of `CCOC(=O)c1c(N)n(CCN2CCOCC2)c2nc3ccccc3nc12`, the inhibition was -10.8% (inactive).

Take `CCOC(=O)c1c(N)n(Cc2ccccc2)c2nc3ccccc3nc12`: the inhibition was 18% (inactive).

With `CC1=CC(=Cc2sc3ccccc3[n+]2C)C=C(C)O1`, the inhibition was -18.3% (inactive).
